Shown are actives, neighbours in structure and some others; about 10% of the full set was active somewhere.
G9a block – qHTS Assay for Inhibitors of Histone Lysine Methyltransferase G9a. Histone-lysine N-methyltransferase EHMT2 (Homo sapiens), Q96KQ7. G9a H3K9 monomethylation, AlphaScreen, 2 h. Potency, µM (doses to about 102 µM), without a hit: top-dose activity, negative = inhibition, usual class: inhibitors. 350,000 compounds, 8.8% hits; note: potency is the fitted concentration of half-maximal effect; % is set by controls: 0 for no effect and ±100 for the full control effect; nearly all actives have a fitted effect of over 75% in size
Target sequence (Q96KQ7 913-1193 limits assumed): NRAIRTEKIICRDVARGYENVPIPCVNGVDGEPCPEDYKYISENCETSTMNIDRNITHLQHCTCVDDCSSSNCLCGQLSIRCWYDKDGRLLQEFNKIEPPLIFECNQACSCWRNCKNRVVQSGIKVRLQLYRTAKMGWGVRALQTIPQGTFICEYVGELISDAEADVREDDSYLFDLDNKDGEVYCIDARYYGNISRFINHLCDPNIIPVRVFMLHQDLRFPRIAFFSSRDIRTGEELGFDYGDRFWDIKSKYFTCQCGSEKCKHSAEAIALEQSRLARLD
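AlphaScreen read-out: biotin-H3K9 peptide (500 nM) methylation by 20 nM enzyme with 20 uM SAM, 2 h at room temperature after 15 min compound preincubation; anti-monomethyl H3K9 antibody plus donor/acceptor beads, 10 min dark.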
CtBP-E1A inh – qHTS Assay for Inhibitors of the CtBP/E1A Interaction; AlphaScreen GST-E1A/His-CtBP binding, 1536-well; stronger effect = lower value; activity change, % (test concentration not listed); CtBP / adenovirus E1A interaction (AlphaScreen); AID 651724, 2012; 340,000 compounds, 0.49% hits; in the data active = activity change below about -65%; inconclusive = mostly about -30% to -63%; note: % is set by controls: 0 for no effect and ±100 for the full control effect
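Protein mix (5X: 125 nM each GST-E1A, His-CtBP) was incubated with pinned compound 2 h at 37 deg C in dark, in 50 mM Tris pH 8.0 buffer with 300 mM NaCl. Glutathione donor and nickel acceptor beads followed; AlphaScreen signal read after 1 h.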
Six1-Eya2 inh – qHTS Assay for Inhibitors of the Six1/Eya2 Interaction. AID 651725, 2012. AlphaScreen GST-Six1/His-Eya2 binding, biochemical; stronger effect = lower value. Homeobox protein SIX1 (Homo sapiens) + Protein phosphatase EYA2 (Homo sapiens), …. 360,000 compounds, 0.56% hits. activity change, % (test concentration not listed); in the data active = activity change below about -65%; inconclusive = mostly about -30% to -63%; note: % is set by controls: 0 for no effect and ±100 for the full control effect
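AlphaScreen luminescence read after one hour at 37 °C in darkness. Pin-transferred compounds met GST-Six1 and His-Eya2 protein (5X stock 250 nM/500 nM) plus glutathione donor and Ni-chelate acceptor beads (5X, 50 ug/mL).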
BAZ2B block – qHTS Assay for Inhibitors of BAZ2B. AID 504333, 2011. Potency, µM (top dose mostly 114 µM), for the others: at the top dose activity change, negative = inhibition, most hits filed as inhibitors. 360,000 compounds, 4.4% hits. AlphaScreen BAZ2B-H3K14Ac peptide displacement; note: potency is the fitted concentration of half-maximal effect; % is set by controls: 0 for no effect and ±100 for the full control effect; nearly all actives have a fitted effect of over 60% in size
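BAZ2B 50 nM plus b-H3(5-23)K14Ac 50 nM, PBS pH 7.4/0.01% Tween-20, 30 min RT; compound added (max 110 uM), 30 min RT; streptavidin donor/Ni-chelate acceptor beads 10 ug/mL final, 20 min dark; AlphaScreen read.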
HP1b binding inh – HTS for Inhibitors of HP1-beta Chromodomain Interactions with Methylated Histone Tails; Chromobox protein homolog 1 (Homo sapiens), P83916; Potency, µM (top dose mostly 114 µM), inactives show at the highest dose activity change, negative = inhibition, most hits filed as inhibitors; AlphaScreen HP1-beta / biotin-H3K9me3 peptide binding; 390,000 compounds, 0.56% hits; AID 540317, 2011; note: potency is the fitted concentration of half-maximal effect; nearly all actives have a fitted effect of over 70% in size
Target sequence (P83916 whole entry, looked up): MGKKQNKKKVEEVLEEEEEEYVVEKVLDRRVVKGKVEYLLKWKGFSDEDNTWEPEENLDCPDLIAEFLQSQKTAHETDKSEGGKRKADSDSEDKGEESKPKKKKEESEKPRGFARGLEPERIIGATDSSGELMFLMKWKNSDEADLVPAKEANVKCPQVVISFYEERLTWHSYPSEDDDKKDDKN
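AlphaScreen: HP1-beta (50 nM) preformed 30 min with biotin-H3(1-18)K9me3 peptide (50 nM) in PBS pH 7.4, 0.01% Tween-20. Compound added for 30 min at RT, then streptavidin donor/nickel chelate acceptor beads (10 ug/mL) for 30 min.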
JMJD2A Tudor – qHTS Assay for Inhibitors of JMJD2A-Tudor Domain | AlphaScreen JMJD2A-Tudor / H3K4me3 peptide binding | Potency, µM (highest dose often 114 µM), for the others: at the top dose activity change, negative = inhibition, usual class: inhibitors | 390,000 compounds, 4.4% hits | AID 504339, 2011; note: potency is the fitted concentration of half-maximal effect; % is set by controls: 0 for no effect and ±100 for the full control effect; nearly all actives have a fitted effect of over 50% in size
* = called active by the depositor; ? = inconclusive; . = not tested or not shown; [ ] = dose if it differs, or a comment. Unless noted, calls come from the whole dose curve; as a rule, active = well fitted inhibition curve with a large enough effect; inconclusive = small, poorly fitted or top-dose-only effect; inactive = no such curve, though single readings can be large or run the other way.

SMILES	G9a block	CtBP-E1A inh	Six1-Eya2 inh	BAZ2B block	HP1b binding inh	JMJD2A Tudor
CCC1(c2ccc(Cl)cc2)NC(=S)N(c2ccc(C)c(C)c2)N1 (configuration not stated)	18µM*	7	-8	-26%	15%	-26%
COc1ccccc1OCCOCCOc1ccc(C)cc1Br	142%[59 µM]	31	37	140%	244%	104%
Cc1ccc(NC(=O)c2c(C)oc3ccc(O)c(CN4CCCC4)c23)c(C)c1	-29%[59 µM]	.	.	-8%	4%	-20%
COc1ccccc1N(O)C1CC(=O)N(c2ccc(Br)cc2)C1=O (configuration not stated)	?	-9	-10	?	?	25µM*
COc1ccc(-c2cc(C(F)(F)F)c3c(=O)n(-c4ccccc4)[nH]c3n2)cc1	13µM*	6	-1	?	-38%	56µM*
O=c1oc2c(-c3ccc([N+](=O)[O-])cc3)cc(O)cc2s1	56µM*	-22	6	-26%	?	-32%
Cc1cc(NC(=O)CSc2nnc(Cc3cccn3C)n2CCc2ccccc2)no1	6%	-5	-9	?	-7%	-23%
CCOC(=O)C1CCCCN1Cc1cccc(OC)c1OC (configuration not stated)	11µM*	5	4	?	?	5.6µM*
COc1ccc(CNC(=O)C2=C(C)C(=O)OC23CCCCC3)cc1OC	0%[59 µM]	.	.	0%	15%	-11%
Cc1ccc(-n2c(C)cc(-c3csc(N)n3)c2C)cc1	5µM*	3	-6	56µM*	?	40µM*
O=C(O)CCN1/C(=C/C=Nc2ccccc2)Oc2ccccc21	?	14	5	.	28%	56µM*
Cc1nnc(N2CCN(c3ccccc3F)CC2)c2c1nnn2Cc1ccccc1	10%[59 µM]	.	.	1%	43%	-1%
Cc1cc(C)cc(OCc2cc(=O)n3c(-c4ccccc4)csc3n2)c1	2%[59 µM]	.	.	79µM*	6%	?
CC(=O)Nc1ccc(-c2csc(NC(=O)c3ccc(C)o3)n2)cc1	45µM*	-3	-14	-34%	17%	-13%
COc1ccccc1NC(=O)CSC1=Nc2ccccc2C2=NC(CC(=O)NCc3ccco3)C(=O)N12 (configuration not stated)	-4%[59 µM]	.	.	0%	66%	-27%
COc1ccc(OC)c(CN2CCN(C(=O)c3cc4ccccc4cc3O)CC2)c1	?	-6	-30	-39%	-29%	?
COCC(C)Nc1nc(C)c(C(C)=O)s1 (configuration not stated)	45µM*	3	4	?	28%	-1%[57.1 µM]
COC(=O)c1ccccc1NC(=O)CCS(=O)(=O)c1ccc(Br)cc1	2.2µM*	.	-18	2µM*	3.2µM*	4µM*
N#CCC(=O)N/N=C/c1coc2ccccc2c1=O	.	3	-19	0%	24%	-5%
CN(C)c1ccc(C(CNC(=O)c2ccccc2Cl)N2CCCC2)cc1 (configuration not stated)	?	.	.	-27%	-3%	-24%
